A selection: hits, their analogues and other compounds. The true share with any hit is near 31%.
CYP2C19 inh: blocks human cytochrome P450 2C19; P33261; CYP2C19 Supersomes, luciferin-H EGE luminescence, 30 min; inhibition, % at 5 µM; 21% of 96,000 active; AID 778;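 active = CYP2C19 inhibition above a set limit at 5 µM in the primary screen, cut at about 50% in these data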;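 note: plate controls were negative control wells for no effect and 2.5 mM tranylcypromine positive control for full effect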
CYP2C19 act: cytochrome P450 2C19 (human) activation. recombinant CYP2C19, luciferin-H EGE luminescence; stronger effect = higher value; 0 = fully inhibited enzyme, 1 = untreated enzyme. activation factor at 5 µM. 96,000 tested, under 10 active. AID 1025;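 active = activation factor of at least 2 at 5 µM in the primary screen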;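 note: 0 = wells with 2.5 mM tranylcypromine and 1 = vehicle-only wells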
CYP2C9 inhib: inhibitors of human CYP2C9. P11712. CYP2C9 Supersomes, luciferin-H conversion, luminescence. inhibition, % at 5 µM. 20% of 96,000 active;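 active = blocking of liver enzyme CYP2C9 beyond about 50% at 5 µM, limit read from the data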
Target sequence (P11712 whole entry, looked up): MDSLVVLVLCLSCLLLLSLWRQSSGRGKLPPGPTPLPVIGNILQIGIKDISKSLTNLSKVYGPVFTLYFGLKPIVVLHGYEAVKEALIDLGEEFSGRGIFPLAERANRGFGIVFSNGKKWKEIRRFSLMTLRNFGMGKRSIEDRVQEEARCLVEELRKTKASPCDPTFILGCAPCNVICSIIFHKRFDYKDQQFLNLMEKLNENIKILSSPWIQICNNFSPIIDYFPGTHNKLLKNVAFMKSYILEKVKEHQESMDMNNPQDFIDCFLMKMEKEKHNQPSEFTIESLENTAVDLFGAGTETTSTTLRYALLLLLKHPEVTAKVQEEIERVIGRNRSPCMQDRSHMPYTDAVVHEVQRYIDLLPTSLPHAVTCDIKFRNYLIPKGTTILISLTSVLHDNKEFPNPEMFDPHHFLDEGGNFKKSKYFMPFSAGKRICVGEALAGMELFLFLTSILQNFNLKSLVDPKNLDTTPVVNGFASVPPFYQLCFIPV
CYP2C9 activ: increases human cytochrome P450 2C9 activity; recombinant CYP2C9, luciferin-H conversion, luminescence; stronger effect = higher value; factor 1 = untreated enzyme, 0 = blocked; 1.4% of 96,000 active; activation factor at 5 µM;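 active = activation factor of 2 or more for CYP2C9 at a 5 µM dose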;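 note: 0 = sulfaphenazole-blocked wells and 1 = vehicle-only wells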
Starred values were filed as active, the others as inactive.

SMILES	CYP2C19 inh	CYP2C19 act	CYP2C9 inhib	CYP2C9 activ
C=CCNC(=S)Nc1sc2c(c1C(=O)OCC)CC(C(C)C)OC2 (stereo not drawn)	15.3	0.8	8.8	0.9
CC(C)c1nnc(NC(=O)CCC(=O)NCc2cccs2)s1	-6.5	1.1	9.3	0.9
CCC(C)(C)n1nnnc1CN(Cc1ccc(Cl)cc1)Cc1ccco1	97.4*	0	95.6*	0
CC1CCN(C(c2ccc(N(C)C)cc2)c2nnnn2C(C)(C)C)CC1 (stereo not drawn)	59.5*	0.4	22.8	0.8
O=C(/C=C/c1ccc(OC2CSC2)cc1)c1ccccc1	61.0*	0.4	40.4	0.6
Cc1n[nH]c(C)c1S(=O)(=O)N(CC(=O)N1CCc2ccccc21)c1ccc(C(C)C)cc1	18.9	0.8	58.4*	0.4
CCOc1ccc(Nc2ncnc3c2cnn3Cc2ccccc2)cc1	28.7	0.7	35.5	0.6
O=S1(=O)CC(O)C(Nc2ccccc2Cl)C1 (stereo not drawn)	17.2	0.8	-16.9	1.2
COc1cc(/C=C2\OC(=O)c3c(OC)cccc32)ccc1O	96.6*	0	94.6*	0.1
CC(C)C1Cc2c(C#N)c(N)sc(=S)c2CO1 (stereo not drawn)	50.9*	0.5	84.4*	0.2
Cc1cccc(C)c1N1C(=O)C2ON(c3ccccc3)C(c3ccncc3)C2C1=O (stereo not drawn)	100.0*	0	100.0*	0
CCOc1ccc(C2CC(=O)NC3=C2C(=O)CCC3)cc1 (stereo not drawn)	-5.7	1.1	-4.6	1
COc1ccc(CC(=O)Nc2cccc(-c3nnc(-c4cccc(C)c4)o3)c2)cc1OC	98.4*	0	88.3*	0.1
CCOC(=O)c1ccc(NC(=O)Cn2nnc3ccccc32)cc1	-3.1	1	11.0	0.9
Cc1cc(C)c2c(=O)n(CC(=O)NCCCN3CCOCC3)sc2n1	33.4	0.7	81.4*	0.2
c1ccc(-n2cnnc2SCc2nc3ccccc3s2)cc1	39.3	0.6	11.6	0.9
CCn1c(N)c(C(=O)N2CCOCC2)sc1=S	7.7	0.9	11.4	0.9
Cc1ccc(S(=O)(=O)c2c(COC(=O)c3ccc(Cl)cc3)c(-c3ccccc3)nn2C)cc1	66.9*	0.3	51.9*	0.5
CC(CCc1ccccc1)NC(=O)C1CCN(C(=O)c2sccc2-n2cccc2)CC1 (stereo not drawn)	72.0*	0.3	77.5*	0.2
Cc1cc(=O)n2nc(N3CCCC(C(=O)NCCc4ccccc4)C3)sc2n1 (stereo not drawn)	40.2	0.6	32.8	0.7
CC(=O)N1c2c(cc(Br)cc2S(=O)(=O)N2CCOCC2)CC1C (stereo not drawn)	10.9	0.9	-54.5	1.5
O=C(Nc1ccccc1)N(C1=NCCCCS1)c1ccccc1	24.5	0.8	14.0	0.9
CCCC(C)NC(=O)c1ccc(F)cc1 (stereo not drawn)	-5.0	1.1	-20.1	1.2
Cc1cc(S(=O)(=O)N(Cc2ccccn2)Cc2ccco2)ccc1-n1cnnn1	74.7*	0.3	53.9*	0.5
COc1ccc(C(=O)C/C(=C\C(=O)c2ccc(C)cc2)c2ccccc2)cc1	47.8	0.5	74.2*	0.3
SMILES	CYP2C19 inh	CYP2C19 act	CYP2C9 inhib	CYP2C9 activ
Cc1nc2ccccc2nc1CSc1nnc(N)s1	53.7*	0.5	-24.2	1.2
CCSc1nnc([C@H](Cc2ccccc2)NC(=O)OC(C)(C)C)o1	20.7	0.8	28.7	0.7
C/C(=N\NC(=O)C1COc2ccccc2O1)c1cccs1 (stereo not drawn)	79.7*	0.2	30.1	0.7
COc1ccc(CCN2C(=O)CC(C(N)=O)SC2=Nc2ccccc2)cc1OC (stereo not drawn)	67.5*	0.3	19.1	0.8
COc1ccc(C(=O)OCCNC(=O)c2c(Cl)nc3ccccn23)cc1	75.0*	0.3	44.6	0.6
c1ccc(Nc2nc(-c3ccccn3)cs2)cc1	37.6	0.6	42.0	0.6
O=C(NC1CCCC1)c1ccc(CNc2c(N3CCOCC3)c(=O)c2=O)cc1	-21.3	1.2	-19.6	1.2
Cc1ccc(C(=O)OCC(=O)N2CC(=O)Nc3ccccc32)s1	21.2	0.8	3.0	1
Fc1cccc(-c2cc3nc4c(c(N5CCOCC5)n3n2)CCCC4)c1	62.9*	0.4	93.5*	0.1
CC1(C)Cc2cccc(OCC(=O)Nc3cc(C(F)(F)F)ccc3N3CCOCC3)c2O1	18.9	0.8	50.9*	0.5
O=S(=O)(Nc1cccnc1)c1cccs1	-2.5	1	7.8	0.9
O=C1CCn2nc(-c3ccc(Cl)cc3)cc2N1	-4.6	1	7.7	0.9
CCOc1ccc(NS(=O)(=O)c2ccc(NS(C)(=O)=O)cc2)cc1	23.8	0.8	64.5*	0.4
N#Cc1c(N)nc2c3c(sc(=N)c2c1N)NC(=O)CC3c1ccccc1 (stereo not drawn)	72.8*	0.3	11.7	0.9
COc1ccc(S(=O)(=O)Nc2cccc(C)n2)c2ccccc12	67.0*	0.3	-61.2	1.6
Cc1nc2ncnn2c(N2CCN(C(c3ccccc3)c3ccccc3)CC2)c1C	0.0	1	34.9	0.7
Cc1[nH][nH]c(=O)c1C(c1ccc(-c2ccc(Cl)c(Cl)c2)o1)c1c(C)[nH][nH]c1=O	59.0*	0.4	11.0	0.9
CN(CC(=O)N1CCN(c2ccccn2)CC1)S(=O)(=O)c1ccc(Br)cc1	63.0*	0.4	-41.9	1.4
O=C(CSc1nnc(COc2cccc3ccccc23)o1)N1c2ccccc2CCc2ccccc21	22.1	0.8	54.2*	0.5
Cc1nn(CC(=O)Nc2ccccc2)c(=O)c2ccccc12	73.0*	0.3	38.3	0.6
Cc1ccc(OCC(=O)OCC(=O)c2c(N)n(C)c(=O)n(C)c2=O)cc1C	59.5*	0.4	24.5	0.8
Cc1cc2c(cc1C)CSC(c1ccccc1OC(=O)C(C)(C)C)SC2	26.8	0.7	52.4*	0.5
O=C(Cc1cccs1)N(c1ccccc1)C1C=CS(=O)(=O)C1 (stereo not drawn)	30.8	0.7	1.1	1
CC(C)(C)OC(=O)N[C@@H](Cc1ccccc1)c1nnc(SCC(=O)c2ccc(Cl)cc2)o1	60.8*	0.4	61.4*	0.4
N#C/C(=C1/CCCCCN1)c1nc2ccccc2s1	-4.8	1	2.7	1
SMILES	CYP2C19 inh	CYP2C19 act	CYP2C9 inhib	CYP2C9 activ
Cc1ccc(CSc2nc3c(c(=O)[nH]c(=O)n3C)n2CCC(C)C)cc1	61.1*	0.4	74.7*	0.3
CC(C)CNC(=O)c1cc2nc3c(c(C(F)(F)F)n2n1)CCc1ccccc1-3	68.1*	0.3	88.4*	0.1
CCOC(=O)c1cc(NC(=O)N(CC)CC)c(C)nc1C	-1.4	1	11.2	0.9
CC1(C)CC(=O)C(/C=N/n2c(C(F)(F)F)nc3ccccc3c2=O)=C(O)C1	-8.8	1.1	29.6	0.7
C/C(=N\NC(=O)c1cccc(Br)c1)c1ccc(Br)cc1	12.4	0.9	11.3	0.9
Cc1csc(SC(C)C(=O)Nc2ccc(Cl)cn2)n1 (stereo not drawn)	38.0	0.6	26.0	0.7
